Structures are written as SMILES. Values joined by “and” are separate entries in the source; they are usually repeats but may differ in a detail not shown here. Identical values can stand only once. Records with an inconclusive call do not appear. Active and inactive are the calls of the source. Unless noted, calls follow the shape of the full dose curve.

The text below walks through data of PubChem BioAssay (NCATS).

The target in assay [1] is Glucocorticoid receptor (Homo sapiens) (UniProt P04150). The assay is described as follows: qHTS assay for small molecule agonists of glucocorticoid receptor signaling (AID 588532; active = well fitted curve in the direction sought with a large enough effect in the signal ratio, with a control signal flat; the % refers to the signal ratio;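 also: 100% = dexamethasone at 0.1 µM and 0% = DMSO only wells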). The note with it: HeLa MMTV-bla, beta-lactamase ratio, agonist, 18 h; activation: stronger effect = higher value, percent of dexamethasone control, DMSO zero. In outline: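 Agonist-mode qHTS: GRE-driven beta-lactamase in HeLa cells exposed 18 h to titrated compounds (up to 92 uM), then CCF4 ratio read after 2 h at RT; Hill-fitted EC50, efficacy relative to 0.1 uM dexamethasone.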
Chain of Glucocorticoid receptor (Homo sapiens) (P04150 whole entry, looked up): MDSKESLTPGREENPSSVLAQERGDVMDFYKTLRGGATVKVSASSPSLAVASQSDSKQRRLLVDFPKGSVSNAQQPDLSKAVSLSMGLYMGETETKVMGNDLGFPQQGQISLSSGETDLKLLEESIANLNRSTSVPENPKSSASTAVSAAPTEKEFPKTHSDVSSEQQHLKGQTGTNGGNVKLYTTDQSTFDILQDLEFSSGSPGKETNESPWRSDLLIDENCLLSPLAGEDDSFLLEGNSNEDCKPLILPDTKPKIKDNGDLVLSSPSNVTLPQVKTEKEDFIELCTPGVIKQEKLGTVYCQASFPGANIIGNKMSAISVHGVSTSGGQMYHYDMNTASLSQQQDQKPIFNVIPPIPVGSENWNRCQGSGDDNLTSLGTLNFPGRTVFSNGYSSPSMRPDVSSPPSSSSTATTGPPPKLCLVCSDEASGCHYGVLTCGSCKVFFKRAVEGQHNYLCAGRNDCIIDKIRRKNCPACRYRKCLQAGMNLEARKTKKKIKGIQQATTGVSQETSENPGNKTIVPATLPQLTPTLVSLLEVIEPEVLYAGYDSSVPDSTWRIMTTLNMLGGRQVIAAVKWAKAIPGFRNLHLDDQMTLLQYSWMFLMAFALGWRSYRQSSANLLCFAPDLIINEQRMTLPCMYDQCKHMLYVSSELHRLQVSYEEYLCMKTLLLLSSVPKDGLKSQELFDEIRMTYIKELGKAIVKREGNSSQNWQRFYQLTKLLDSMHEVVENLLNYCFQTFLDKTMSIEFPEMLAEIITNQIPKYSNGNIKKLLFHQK

The target of assay [2] is Vitamin D3 receptor (Homo sapiens) (UniProt P11473). The assay is described as follows: qHTS assay for small molecule agonists of vitamin D receptor signaling (AID 588543).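 Also: 0% = DMSO basal and 100% = reference agonist control.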 The conditions noted are these: HEK293T VDR-UAS-bla, beta-lactamase ratio, 16 h; series mostly up to 76.8 µM. An outline of the steps: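 GeneBLAzer VDR-UAS-bla HEK293T cells in 2% charcoal-stripped FBS medium were dosed with compound titrations for 16 h at 37 °C; CCF4 β-lactamase readout (405 nm ex, 460/530 nm em). EC50 and efficacy from Hill fits, normalized to 50 nM calcitriol (100%) and DMSO (0%).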
Chain of Vitamin D3 receptor (Homo sapiens) (P11473 whole entry, looked up): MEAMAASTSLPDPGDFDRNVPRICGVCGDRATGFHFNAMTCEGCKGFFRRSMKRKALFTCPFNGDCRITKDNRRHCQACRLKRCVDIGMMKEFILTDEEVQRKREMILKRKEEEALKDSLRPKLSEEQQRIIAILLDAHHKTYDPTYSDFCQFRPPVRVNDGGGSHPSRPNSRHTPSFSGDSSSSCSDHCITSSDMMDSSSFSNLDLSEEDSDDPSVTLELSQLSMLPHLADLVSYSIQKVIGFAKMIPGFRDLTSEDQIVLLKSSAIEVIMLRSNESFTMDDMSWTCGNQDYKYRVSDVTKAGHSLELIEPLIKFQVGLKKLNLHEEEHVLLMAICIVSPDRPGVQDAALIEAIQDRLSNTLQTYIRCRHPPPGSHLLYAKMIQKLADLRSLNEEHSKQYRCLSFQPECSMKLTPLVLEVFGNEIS

Assay [3] in a line: qHTS assay for small molecule agonists of the antioxidant response element (ARE) signaling pathway (AID 651741; active = well fitted activation curve with a large enough effect in the signal ratio; the % refers to the signal ratio; also: % of control where 0% means no effect). The conditions noted are these: HepG2 ARE-bla reporter, beta-lactamase FRET ratio, 16 h; series mostly up to 96 µM. In outline:
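Quantitative HTS in HepG2 cells stably expressing an ARE-beta-lactamase reporter; 16 h compound exposure at 37 C, followed by 2 h room-temperature incubation with LiveBLAzer B/G FRET substrate and fluorescence measurement.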

The nature of assay [4]: qHTS assay for small molecule activators of the nuclear factor-kappa B (NF-kB) signaling pathway (AID 651749; active = well fitted activation curve with a large enough effect in the signal ratio; the % refers to the signal ratio; also: % of control where 0% means no effect). The conditions noted are these: NF-kB-bla ME-180 cells, beta-lactamase FRET ratio, 16 h; activation: stronger effect = higher value. In outline:
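Readout: beta-lactamase reporter driven by an NF-kB response element, detected fluorescently as loss of FRET. Cells were the ME-180 line, treated 16 hr at 37C with pin-transferred compound.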

The target of assay [5] is Nuclear receptor subfamily 1 group I member 2 (Rattus norvegicus) (UniProt Q9R1A7). The assay is described as follows: qHTS assay for small molecule activators of the rat pregnane X receptor (rPXR) signaling pathway (AID 651751; call rule not given here; also: 0% is about no effect). The note with it: rPXR reporter cells, luciferase (One-Glo), 24 h.
Chain of Nuclear receptor subfamily 1 group I member 2 (Rattus norvegicus) (Q9R1A7 whole entry, looked up): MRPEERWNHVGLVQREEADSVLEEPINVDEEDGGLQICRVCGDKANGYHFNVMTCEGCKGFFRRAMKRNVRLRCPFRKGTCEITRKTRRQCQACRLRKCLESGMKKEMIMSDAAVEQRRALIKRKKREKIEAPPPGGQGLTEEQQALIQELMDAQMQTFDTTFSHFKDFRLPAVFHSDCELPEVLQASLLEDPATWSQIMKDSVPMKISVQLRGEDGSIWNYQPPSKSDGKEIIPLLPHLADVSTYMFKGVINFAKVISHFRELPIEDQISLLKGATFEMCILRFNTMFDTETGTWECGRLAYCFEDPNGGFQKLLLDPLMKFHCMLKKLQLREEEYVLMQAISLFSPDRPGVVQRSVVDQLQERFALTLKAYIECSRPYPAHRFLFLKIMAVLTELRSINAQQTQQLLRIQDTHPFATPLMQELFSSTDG
The nature of assay [6]: qHTS assay for small molecule antagonists of peroxisome proliferator-activated receptor delta signaling (AID 588535; active = well fitted inhibition curve with a large enough effect in the signal ratio, with a control signal flat, not every such curve was filed as active; the % refers to the signal ratio;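 as to max response: cells co-treated with a PPAR-delta agonist as stimulator during compound exposure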). The conditions noted are these: HEK293T PPARd-UAS-bla, beta-lactamase FRET ratio, 18 h; 460 nm channel. An outline of the steps: (§1)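 HEK293T PPAR-delta-UAS-bla cells, 4000/well, 2% charcoal/dextran FBS; 5 h 37 C; cpd titration; 18 h 37 C; CCF4 2 h RT; FI 460/530 nm; Hill fit → IC50, efficacy.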

Assay [7] concerns the target Peroxisome proliferator-activated receptor delta (Homo sapiens) (UniProt Q03181). The description is as above. The conditions noted are these: HEK293T PPARd-UAS-bla, beta-lactamase FRET ratio, 18 h; series mostly up to 76.7 µM. An outline of the steps:
as §1

The nature of assay [8]: qHTS assay for small molecule activators of the human pregnane X receptor (PXR) signaling pathway (AID 720659; call rule not given here; also: 0% is about no effect). The note with it: DPX-2 HepG2 CYP3A4-luciferase, 24 h; series mostly up to 92.3 µM.
Assay [9] concerns the target Androgen receptor (Homo sapiens) (UniProt P10275). The assay is described as follows: qHTS assay for small molecule agonists of androgen receptor signaling (AID 588515; active = well fitted curve in the direction sought with a large enough effect in the signal ratio, with a control signal flat; the % refers to the signal ratio; also: % is scaled to controls: 0 for no effect and ±100 for the full control effect). The note with it: AR-UAS-bla HEK293, beta-lactamase ratio, agonist 16 h; stronger effect = higher value. In outline: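 EC50 and efficacy came from Hill fits of titrations (up to 92 uM) normalized to 30 nM R1881 as 100% and DMSO as 0%. Compound exposure was 16 h at 37 C on AR-UAS-bla HEK293 cells, with a 405/460/530 nm CCF4 fluorescence read.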

Assay [10] shares this target. The assay is described as follows: qHTS assay for small molecule antagonists of androgen receptor signaling (AID 588516; active = well fitted curve in the direction sought with a large enough effect in the signal ratio, with a control signal flat, not every such curve was filed as active; the % refers to the signal ratio; also: % is scaled to controls: 0 for no effect and ±100 for the full control effect). The conditions noted are these: AR-UAS-bla HEK293, beta-lactamase ratio, antagonist mode, 16 h; series mostly up to 76.8 µM. In outline: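 AR-UAS-bla-GripTite HEK 293 cells (2000/well, 5 h at 37 C) received compound titrations, then R1881 at 10 nM final; after 16 h at 37 C, CCF4 dye 2 h RT, beta-lactamase fluorescence read; IC50 from Hill fits.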

Assay [11] deals with Bile acid receptor (Homo sapiens) (UniProt Q96RI1). The assay is described as follows: qHTS assay for small molecule antagonists of farnesoid X receptor signaling (AID 588526). Also: % is scaled to controls: 0 for no effect and ±100 for the full control effect. The conditions noted are these: HEK293T FXR-UAS-bla, beta-lactamase ratio, antagonist mode; series mostly up to 76.7 µM. An outline of the steps: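 Beta-lactamase reporter antagonist mode: HEK293T FXR-UAS-bla cells, titrated compound, CDCA stimulation, 16 h 37 C, CCF4 dye 2 h RT. Data normalized to CDCA 50 uM and DMSO; Hill-fit IC50.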
Chain of Bile acid receptor (Homo sapiens) (Q96RI1 whole entry, looked up): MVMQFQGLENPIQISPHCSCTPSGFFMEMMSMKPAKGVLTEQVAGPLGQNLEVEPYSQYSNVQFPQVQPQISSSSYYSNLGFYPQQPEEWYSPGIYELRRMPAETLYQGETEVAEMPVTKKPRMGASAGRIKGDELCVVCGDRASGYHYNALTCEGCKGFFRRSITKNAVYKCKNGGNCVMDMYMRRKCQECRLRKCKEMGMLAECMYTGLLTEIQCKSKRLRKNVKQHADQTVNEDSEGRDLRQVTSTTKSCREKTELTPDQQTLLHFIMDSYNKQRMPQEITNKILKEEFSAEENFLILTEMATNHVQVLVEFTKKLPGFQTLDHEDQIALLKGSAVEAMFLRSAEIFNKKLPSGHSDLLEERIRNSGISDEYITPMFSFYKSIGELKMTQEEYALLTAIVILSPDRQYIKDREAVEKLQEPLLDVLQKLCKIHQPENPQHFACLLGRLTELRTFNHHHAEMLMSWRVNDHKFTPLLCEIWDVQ

For assay [12] the target is unchanged. The assay is described as follows: qHTS assay for small molecule agonists of farnesoid X receptor signaling (AID 588527).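 Also: 0% = vehicle basal and 100% = reference agonist.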 The conditions noted are these: HEK293T FXR-UAS-bla, beta-lactamase ratio, 16 h; activation: stronger effect = higher value. In outline:
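Read-out: beta-lactamase reporter fluorescence with CCF4 substrate in GeneBLAzer FXR-UAS-bla HEK293T cells, after 16 h compound exposure at 37 C. Response scaled between DMSO basal (0%) and chenodeoxycholic acid at 100 uM (100%).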

Chain of Androgen receptor (Homo sapiens) (P10275 whole entry, looked up): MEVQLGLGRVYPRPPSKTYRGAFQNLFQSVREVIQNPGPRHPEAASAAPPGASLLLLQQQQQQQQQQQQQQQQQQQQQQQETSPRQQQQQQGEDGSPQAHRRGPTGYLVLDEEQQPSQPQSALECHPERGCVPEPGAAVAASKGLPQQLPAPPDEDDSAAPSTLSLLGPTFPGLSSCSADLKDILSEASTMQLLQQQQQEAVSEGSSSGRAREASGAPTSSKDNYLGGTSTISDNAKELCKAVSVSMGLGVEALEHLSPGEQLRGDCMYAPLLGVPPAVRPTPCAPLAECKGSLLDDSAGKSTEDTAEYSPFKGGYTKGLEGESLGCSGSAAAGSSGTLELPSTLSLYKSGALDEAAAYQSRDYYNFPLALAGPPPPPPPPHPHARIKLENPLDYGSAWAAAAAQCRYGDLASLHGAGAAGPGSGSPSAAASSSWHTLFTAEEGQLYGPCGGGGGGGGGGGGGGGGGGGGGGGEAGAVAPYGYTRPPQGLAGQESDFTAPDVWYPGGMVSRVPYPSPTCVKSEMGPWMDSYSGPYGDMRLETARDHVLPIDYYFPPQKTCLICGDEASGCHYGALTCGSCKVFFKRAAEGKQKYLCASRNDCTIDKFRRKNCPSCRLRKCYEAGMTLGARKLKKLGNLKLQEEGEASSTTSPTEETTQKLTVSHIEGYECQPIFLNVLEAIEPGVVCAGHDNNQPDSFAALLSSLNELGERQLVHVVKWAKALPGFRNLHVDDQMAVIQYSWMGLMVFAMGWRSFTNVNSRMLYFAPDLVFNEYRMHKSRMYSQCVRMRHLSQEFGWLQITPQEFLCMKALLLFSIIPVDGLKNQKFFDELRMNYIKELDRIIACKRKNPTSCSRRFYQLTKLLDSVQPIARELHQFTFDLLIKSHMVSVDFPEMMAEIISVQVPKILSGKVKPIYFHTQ
Chain of Peroxisome proliferator-activated receptor delta (Homo sapiens) (Q03181 whole entry, looked up): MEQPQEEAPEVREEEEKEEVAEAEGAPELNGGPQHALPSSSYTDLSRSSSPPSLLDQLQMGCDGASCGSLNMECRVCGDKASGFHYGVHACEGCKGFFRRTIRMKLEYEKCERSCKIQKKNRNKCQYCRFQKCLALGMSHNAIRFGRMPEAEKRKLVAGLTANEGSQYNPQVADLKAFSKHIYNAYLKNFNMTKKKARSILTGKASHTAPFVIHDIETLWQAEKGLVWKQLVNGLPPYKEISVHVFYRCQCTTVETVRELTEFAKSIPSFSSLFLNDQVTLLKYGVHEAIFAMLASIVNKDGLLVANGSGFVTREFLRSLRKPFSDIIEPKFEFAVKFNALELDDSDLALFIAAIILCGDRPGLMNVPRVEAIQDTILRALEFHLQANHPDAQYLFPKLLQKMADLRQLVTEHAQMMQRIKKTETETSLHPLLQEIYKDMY

As to `COc1cc(Cl)c(OC)cc1Cl`, the activation is -1.33% (inactive) in [1] and -1.99% (inactive) in assay [4]. Besides, the result in [2] was inactive. The Potency result in assay [3] is “inactive”. Also, in assay [5], the max response is 1.36% (inactive).
As to `C=C(C)CN(CC)c1c([N+](=O)[O-])cc(C(F)(F)F)cc1[N+](=O)[O-]`, the activation in assay [1] is 1.61% (inactive); in [4], -4.66% (inactive). For the same compound, the max response in [6] was 5.96%. Moreover, in [7], the Potency entry is “inactive”.
Take `Cn1cc(-c2ccccc2)c(=O)c(-c2cccc(C(F)(F)F)c2)c1`: the activation in assay [1] was -15.3% (inactive); in [4] it was -0.874% (inactive). In addition, the max response in assay [6] was 16.9%; in [5] it was 0.923% (inactive). Further, the Potency entry in assay [7] is “inactive”.
As to `CCN(CC)c1nc(C)cc(OP(=S)(OC)OC)n1`, the results for the activation in [1] and in assay [4] were 19.3% (inactive) and 0.586% (inactive), respectively. Besides, the max response was 56.7% in assay [6] and -1.67% (inactive) in assay [5]. Further, the Potency entry in [7] is “inactive”. Moreover, the outcome in assay [2] and in assay [8] was inactive.
Regarding `Cc1cc(C)nc(NC(=O)NS(=O)(=O)c2ccccc2C(=O)OC2COC2)n1`, the activation is -3.69% (inactive) in assay [9], 10.1% (inactive) in [1] and 1.32% (inactive) in assay [4]. The Potency entry in assay [10], in [11] and in assay [7] was “inactive” in each case. In addition, the figures for the max response in assay [6] and in [5] were 2.3% and -3.04% (inactive), respectively. In [8], the result was inactive.
As for `CCOP(=O)(OCC)SCSP(=S)(OCC)OCC`, the activation in [9] was -6.59% (inactive); in assay [12] it was 10.4% (inactive); in assay [1], -5.04% (inactive); in [4], 1.64% (inactive). Further, the Potency result in [10], in [11] and in assay [7] was “inactive” throughout. Further, the max response in [6] is -37.2%. For the same compound, the outcome in [2] was inactive.
For `O=S(=O)(O)C(F)(F)C(F)(F)C(F)(F)C(F)(F)C(F)(F)C(F)(F)F`, the Potency result in assay [11] and in [7] was “inactive” in each case. In addition, the activation was -1.09% (inactive) and 0.298% (inactive) in [12]; 0.018% (inactive) and -0.659% (inactive) in assay [4]. In addition, the max response in assay [6] was -35.3% and 95.7%; in assay [5], -2.73% (inactive) and -3.57% (inactive). Besides, the outcome in [2] and in assay [8] was inactive.
In the case of `CC1(C)Cc2cccc(O)c2O1`, the result in assay [2] and in assay [8] was inactive. The Potency result in [3] is “inactive”. The max response in [5] was 1.61% (inactive).
